# In PubChem BioAssay AID588719 (Southern Research Specialized Biocontainment Screening …, 2011):
# Screen size: about 1,500 compounds; about 920 (61%) were called active. The rule behind the calls is not given here. The set was probably picked from earlier hits. Some of the results follow. Results with a measured potency or affinity are listed apart.
# Experiment: Vero 76 cell cytotoxicity, dose response, cytotoxicity control for VEEV inhibitor project (AID 588719)
# Conditions: Vero 76 cells viability, cytotoxicity counter-screen; series mostly up to 25 µM; viability: at the top concentration
row,SMILES,viability
1,CCOC(=O)c1c(CN2CCOCC2)n(-c2ccccc2)c2ccc(O)cc12,80.8% (inactive)
2,O=C(NC1CCCCC1)c1ccc2ccccc2c1O,81.8% (inactive)
3,CC(C)/C(C=O)=C(/NC1CCCCC1)c1ccccc1,86.3% (inactive)
4,CN1c2ccccc2C(C)(C)C12CC(c1ccc(S(=O)(=O)N3CCCCC3)cc1)=NO2 (configuration not stated),78.2% (inactive)
5,COc1ccc(OC)c2cc3ccccc3cc12,86% (inactive)
6,O=C(O)CCc1ccc(-c2ccccc2)n1-c1ccc(C(=O)O)cc1,90.1% (inactive)
7,COc1cccc(C#Cc2ccc3c(c2)O[C@H](CN(C)C)[C@@H](C)CN([C@@H](C)CO)S3(=O)=O)c1,99.8% (inactive)
8,O=C(Cc1n[nH]c(=O)c2ccccc12)OCc1c(Cl)cccc1Cl,82.8% (inactive)
9,CC(=O)c1c(O)c(C)c(O)c2c1OC1=Cc3c(c(C)nn3C)C(=O)C12C (configuration not stated),84% (inactive)
10,Cc1onc(-c2ccc(Cl)cc2Cl)c1-c1csc(N/N=C/c2ccccc2Cl)n1,70.9% (inactive)
11,Cc1cccc(NC(=O)CSc2cc(C)c(C#N)c3nc4ccccc4n23)c1,73.1% (inactive)
12,CN(C)CCNC(=O)c1cc2sc3ccccc3c2s1,73.9% (inactive)
13,C(=N\Nc1nncc2ccccc12)/c1ccccc1,86.1% (inactive)
14,Cc1ccc2c(Cl)cc(Cl)c(O)c2n1,41.4% (inactive)
15,CCOC(=O)c1c(-c2cccc3ccccc23)csc1NC(=O)C1C2CCC(O2)C1C(=O)O (configuration not stated),94.4% (inactive)
16,CN(C)S(=O)(=O)c1cccc(C(=O)Nc2ccccc2C(=O)NC2CC2)c1,88.7% (inactive)
17,CC(C)c1ccc(N=Cc2c(O)n(C3CC3)c(=S)[nH]c2=O)cc1,97.1% (inactive)
18,CCOC(=O)CCCc1ccc(/C(C)=N/NC(N)=S)cc1,73.3% (inactive)
19,CC(Sc1ccc(S(=O)(=O)N2CCOCC2)cn1)c1ccccc1Cl (configuration not stated),70.6% (inactive)
20,CC(C)(C)c1cc[n+](C2=C([O-])c3ccccc3C(=O)/C2=N\S(=O)(=O)c2cccs2)cc1,74.5% (inactive)
21,Cc1ccccc1NS(=O)(=O)c1ccc(C(=O)NCc2ccccc2CN2CCCC2)cc1,72.2% (inactive)
22,O=C(CCCOc1ccc(Cl)cc1Cl)Nc1ccccc1C(=O)O,101% (inactive)
23,O=C(Oc1oc(-c2ccco2)nc1C=Nc1ccc(Cl)cc1)c1ccco1,71.6% (inactive)

row,SMILES,viability
1,CC1(C)Nc2ccccc2C(=O)N1c1ccc(Br)cc1,86.3% (inactive)
2,COc1ccc(C/C(N)=N/OC(=O)c2cccs2)cc1,91.3% (inactive)
3,NNC(=O)C1CCN(S(=O)(=O)c2ccc(Cl)cc2)CC1,86.3% (inactive)
4,Cc1cc(O)c(-c2cc(C(=O)NCCc3ccc(S(N)(=O)=O)cc3)[nH]n2)cc1C,92.2% (inactive)
5,Cc1cc(C)c2c(=O)n(CC(=O)NC3CCCC3)sc2n1,79.1% (inactive)
6,Cc1cc(NC(=O)COC(=O)c2c(Cl)cccc2Cl)no1,83.3% (inactive)
7,COc1ccc(-c2cc(C(=O)Nc3c(C)n(C)n(-c4ccccc4)c3=O)c3ccccc3n2)c(OC)c1,85% (inactive)
8,COc1ccc(C)c2sc(N(CCCN(C)C)C(=O)c3ccc4c(c3)OCCO4)nc12,71.3% (inactive)
9,COc1ccccc1/C=C/C(=O)c1ccccc1,79.3% (inactive)
10,COC(=O)CCC1(C(N)=O)CCC(=O)c2ccccc21 (configuration not stated),94.8% (inactive)
11,CC1(C)Cc2c(sc(NC(=O)COc3cccc4ccccc34)c2C#N)C(C)(C)N1,75.6% (inactive)
12,OCCCNc1cc(-c2ccnc(Nc3cccc(Cl)c3)n2)ccn1,35.2% (inactive)
13,CCCC(C)NC(=O)c1ccccc1SC (configuration not stated),94% (inactive)
14,CC1(C)CCCN(Cc2c(O)ccc3c(=O)c(-c4nc5ccccc5s4)c(N)oc23)C1,73.8% (inactive)
15,CCOC(=O)C1=NNC(=O)C1,89.4% (inactive)
16,O=C(Nc1ccc(Cl)c(Cl)c1)Nc1ccccc1C(=O)O,86.6% (inactive)
17,CCN(CC)CCN(Cc1cc2ccc(C)cc2[nH]c1=O)C(=O)Nc1ccc(Cl)cc1,74.2% (inactive)
18,O=C(COc1cccc2ccccc12)Nc1ccc(Cl)cc1C(=O)O,83.9% (inactive)
19,CCN(CC)CCNC(=O)c1cc2cc(Br)ccc2s1,126% (inactive)
20,Nc1ccc(C(=O)OCc2nc3cc4ccccc4cc3[nH]2)cc1,79.8% (inactive)
21,CC(=O)Nc1cc[n+](CC(=O)c2cccc([N+](=O)[O-])c2)cc1,94.5% (inactive)
22,C[C@@H]1CN([C@H](C)CO)C(=O)CCCn2nncc2CO[C@@H]1CN(C)C(=O)c1cc(-c2ccccc2)on1,84.7% (inactive)
23,COc1ccc(-c2onc(C)c2-c2ccc3c(c2)OCCO3)c(O)c1,77.7% (inactive)

row,SMILES,viability
1,Cc1[nH]c2ccc(-c3nnc(SCC(=O)c4ccccc4F)o3)cc2c1C,85.8% (inactive)
2,O=C(CCCN1C(=O)/C(=C\c2ccco2)SC1=S)Nc1ccc2ccccc2c1,81.3% (inactive)
3,CCOC(=O)c1c(NC(=O)C(C)Sc2cccc[n+]2[O-])sc2c1CCN(Cc1ccccc1)C2 (configuration not stated),70.2% (inactive)
4,Cc1nc2c(sc3nc(N4CCOCC4)c4c(c32)CC(C)(C)OC4)c(-c2ccccc2)c1C(=O)O,71.6% (inactive)
5,CC(C)CCOC(=O)C[N+](C)(C)CCOC1CC2CCC1(C)C2(C)C (configuration not stated),93.3% (inactive)
6,CC(Sc1nnc(Nc2ccccc2)s1)C(=O)Nc1nc(-c2ccccc2)cs1 (configuration not stated),79.9% (inactive)
7,O=C1NC(=O)N(Cc2ccccc2)C(=O)/C1=C/C=C/c1ccco1,86.7% (inactive)
8,CCOC(=O)N1CCN(S(=O)(=O)c2ccc(C(=O)N(CCCN(C)C)c3nc4ccc(CC)cc4s3)cc2)CC1,74.5% (inactive)
9,COc1ccccc1C1CCCN1Cc1nc(-c2ccc(C)s2)oc1C (configuration not stated),70.5% (inactive)
10,NCCSc1c(-c2ccc(F)cc2)[nH]c2ccccc12,76.5% (inactive)
11,CSc1nnc2c3ccccc3n(CCc3ccccc3)c2n1,89.9% (inactive)
12,CN(C)CC/C=C1/c2ccccc2Sc2ccc(Cl)cc21,72.8% (inactive)
13,CCCc1cc(C(=O)Nc2cnn(Cc3ccc(F)cc3)c2)no1,88.8% (inactive)
14,COc1cc(C2C(C#N)=C(N)Oc3c2ccc2ccccc32)ccc1OCC(=O)Nc1ccc(C)cc1 (configuration not stated),72.4% (inactive)
15,COc1cccc(N2C(=O)/C(=C/c3ccc(C)o3)C(=O)NC2=S)c1,89.4% (inactive)
16,CNCCCC12CCC(c3ccccc31)c1ccccc12,79.4% (inactive)
17,Cc1ccccc1S(=O)(=O)N(C)C[C@H]1OCc2cnnn2CCCC(=O)N([C@H](C)CO)C[C@H]1C,95% (inactive)
18,CCOc1ccccc1CNC(=O)c1cc2oc3ccccc3c2n1C,71.7% (inactive)
19,Cc1oc(C(C)(C)C)cc1-c1cc(NC(=O)c2ccc([N+](=O)[O-])cc2)n[nH]1,81.8% (inactive)
20,COc1ccc(C2(C)ON(c3ccccc3C(F)(F)F)C2=O)cc1 (configuration not stated),81% (inactive)
21,COc1ccccc1[C@@]1(C)ON(c2ccccc2C(F)(F)F)C1=O,84.1% (inactive)
